# Source: PubChem BioAssay (EPA / NIEHS)
# The source made the active and inactive calls. The calls were made as follows: active = hit-call score of the fitted dose curve at least 0.9, where 1 is the maximum; inactive = score below 0.9.
# Test: ATG_E_Box_CIS: Attagene CIS-FACTORIAL HepG2 Assay for human Enhancer Box (E-box) (AID 2282936)
# Conditions: HepG2 E-box cis-reporter transcription, actives raise or lower the signal
# Experimental: ATG_CIS is a cell-based, multiplexed-readout assay that uses HepG2, a human liver cell line, with measurements taken at 24 hours after chemical dosing in a 24-well plate.ATG_E_Box_CIS is one of 52 assay component(s) measured or calculated from the ATG_CIS assay. It is designed to make measurements of mRNA induction, a form of inducible reporter, as detected with fluorescence intensity signals by Reverse transcription polymerase chain reaction (RT-PCR) and Capillary electrophoresis technology.Data from the assay component ATG_E_Box_CIS was analyzed into 1 assay endpoint. This assay endpoint, ATG_E_Box_CIS, was analyzed with bidirectional fitting relative to DMSO as the negative control and baseline of activity. Using a type of inducible reporter, measures of mRNA for gain or loss-of-signal activity can be used to understand the reporter gene at the transcription factor-level as they relate to the gene USF1. Furthermore, this assay endpoint can be referred to as a primary readout, because this assay has produced multiple assay endpoints where this one serves a reporter gene function. To generalize the intended target to other relatable targets, this assay endpoint is annotated to the dna binding intended target family, where the subfamily is basic helix-loop-helix protein.
# Human liver HepG2 cells are transiently transfected with multiple reporter transcription units (MRTUs) in 6-well plates using FuGene 6 reagent (Roche; 3 ml FuGene/1 mg DNA). The MRTU constructs are regulated by a cis-regulating element (promoter). […] A major difference between the CIS and TRANS system is that in CIS activities of endogenous TFs are measured, whereas the TRANS assay evaluates changes in activities of exogenous, chimeric NR-Gal4 proteins. […] At the end of 24 hour incubation, total RNA was isolated using TriZol reagent (Invitrogen). The isolated RNA is then reverse-transcribed using oligo(dT) primer and Mo-MLV reverse transcriptase (Invitrogen) with DNAse I (Ambion) treatment for 30 min. The one-tenth of the produced cDNA was amplified by PCR using Taq DNA polymerase (Invitrogen) and two reporter sequence-specific primers. The PCR products were fluorescently labeled by primer extension with 6-arboxyfluorescein (6-FAM) 5'-labeled reporter sequence-specific primer (2 min at 95 C, 20 s at 68 C and 10 min at 72 C) and these products were digested with 5U of HpaI (New England Biolabs) for 2h at 37 C. The fragments were purified using Qiaquick PCR columns (Qiagen), analyzed on an ABI 3130xL genetic analyzer (Applied Biosystems) with peak positions identified by using a set of X-rhodamine (ROX)-labeled MapMarker1000 molecular weight standards (BioVentures). The raw capillary electrophoresis data was processed using Attagraph software (Attagene).
Structure (SMILES),outcome,AC50
C=COCCOCCOC=C,inactive,–
C#CC(C)(O)CC(C)C (stereo not given),inactive,–
CC(C)Nc1nc(N)nc(Cl)n1,inactive,–
C=Cc1ccc(C(C)(C)C)cc1,inactive,–
CCCCCCCCCCCC(=O)OC[C@@H](O)[C@H]1OC[C@H](O)[C@H]1O,inactive,–
CCCC(C)C(O)CC (stereo not given),inactive,–
C=C(C#N)C(=O)OCC,inactive,–
CC(=O)CC(=O)Nc1ccccc1,inactive,–
CCCCOCC,inactive,–
CC1C2CC(CC2C2CCCC(O)C2)C1(C)C (stereo not given),inactive,–
OC[C@H]1O[C@@H](Oc2ccc(O)cc2)[C@H](O)[C@@H](O)[C@@H]1O,inactive,–
CC1=CC[C@@]23C[C@@H]1C(C)(C)[C@@H]2CC[C@H]3C,inactive,–
O=C(Nc1ccc2c(O)c(N=Nc3ccc(N=Nc4ccc(S(=O)(=O)O)cc4)cc3)c(S(=O)(=O)O)cc2c1)c1ccccc1,inactive,–
CC1CC(O)CC(C)(C)C1 (stereo not given),inactive,–
OCC(O)c1ccccc1 (stereo not given),inactive,–
O=C(O)c1ccc(O)cc1,inactive,–
CC1(C)COCN1,inactive,–
COC(C)(C)CCO,inactive,–
C=C(C)C1CC=C(C)C(=O)C1 (stereo not given),inactive,–
Cc1ccc(-c2ccccc2)cc1,inactive,–

Structure (SMILES),outcome,AC50
COc1ccc(N)c([N+](=O)[O-])c1,inactive,–
CCCCCCCCCCCCCCCC(=O)OC/C=C(C)/C=C/C=C(C)/C=C/C1=C(C)CCCC1(C)C,inactive,–
c1ccc(CCc2ccccc2)cc1,inactive,–
Nc1ccc(NCCO)c([N+](=O)[O-])c1,inactive,–
O=P(O)(O)O,inactive,–
COc1ccc(COC(C)=O)cc1,inactive,–
CC(C)=CCCC(C)CC(=O)O (stereo not given),inactive,–
CCCCCCOC(=O)CCC,inactive,–
N#Cc1ccc(CC(=O)c2cccc(C(F)(F)F)c2)cc1,–,170 µM (active)
C[C@H](CCC(=O)NCC(=O)O)[C@H]1CC[C@H]2[C@@H]3[C@H](O)C[C@@H]4C[C@H](O)CC[C@]4(C)[C@H]3C[C@H](O)[C@]12C,inactive,–
CCOC(=O)C(C#N)=C(c1ccccc1)c1ccccc1,inactive,–
Nc1ccc2c(O)cc(S(=O)(=O)O)cc2c1,inactive,–
O=C(O)CCCCCCCCC(=O)O,inactive,–
CCCCSCCCC,inactive,–
CC1(C)C(=O)N(Cl)C(=O)N1Br,inactive,–
Nc1ccc2cc(S(=O)(=O)O)cc(O)c2c1N=Nc1ccccc1C(F)(F)F,inactive,–
COc1ccc(N=Nc2cc(C)c(N=Nc3ccc(S(=O)(=O)O)cc3)cc2OC)cc1,–,100 µM (active)
CCCCCCCCCCCCS(=O)(=O)Cl,inactive,–
CC(C)c1ccccc1O,inactive,–
CCCCCCCCSCCO,inactive,–
